Source: PubChem (several laboratories)
Most compounds without a hit are left out; they make up all but 4.6% or so of the library.
PfHsp90 yeast 2 – growth inhibition of PfHsp90-expressing yeast, primary screen, antimalarial PfHsp90 inhibitor project, S. cerevisiae, BacTiter-Glo luminescence, single point, set 2. AID 504621, 2011. 310,000 tested, 0.32% active. BacTiter-Glo ATP, 48 h; yeast lacking PDR1 and PDR3 efflux regulators. inhibition, % at 9.4 µM;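 active = every replicate shows inhibition above about 80%, whatever the replicate mean, limit read from the data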;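 also: 0% = DMSO neutral controls and 100% = 20 µM radicicol positive controls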
V-ATPase pH – regulators of yeast V-ATPase proton pumping, primary screen, pHLuorin cytosolic pH fluorescence; S. cerevisiae; response, % at 10 µM; 350,000 tested, 0.37% active; AID 504577, 2011; in the data active = response mostly above about 7.3%, no sharp cut-off; inactive = mostly below about 5.4%; also: actives read high
TIM10 inh – growth inhibitors of isogenic TIM10 control yeast, primary screen, counter-screen for tim10-1 yeast inhibitor project, luminescence, uHTS. AID 463195, 2010. inhibition, % at 10 µM. S. cerevisiae TIM10 strain growth, BacTiter-Glo luminescence, 24 h. 330,000 tested, 1.4% active;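 active = inhibition of 40% or more at the single tested concentration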;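 also: wild-type TIM10 isogenic control strain grown at permissive 25 °C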
SKKanGAS inh – S. pyogenes SKKanGAS growth inhibitors in kanamycin, primary screen, streptokinase expression inhibitor project, SKKanGAS strain, BacTiter-Glo luminescence; 6 h; inhibition, % at 7.5 µM; 300,000 tested, 1.3% active;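 active = mean replicate score, as percent of positive control median, at least 50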;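 also: strain carries kanamycin resistance gene driven by streptokinase promoter and grows in 40 µg/ml kanamycin; loss of luminescence reflects streptokinase promoter inhibition or plain growth inhibition; 0% = median of DMSO wells and 100% = positive control at its reference dose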
tim10-1 inh – growth inhibitors of tim10-1 mutant yeast, primary screen, luminescence, uHTS; 330,000 tested, 2.2% active; S. cerevisiae tim10-1 ts strain growth, BacTiter-Glo, 24 h; AID 463190, 2010; inhibition, % at 20 µM;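 active = inhibition of at least 40%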;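 also: mutant grown at 25 °C; 0% = DMSO wells with yeast and 100% = wells holding no yeast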
tim23-1 inh – growth inhibitors of tim23-1 mutant yeast, primary screen, luminescence, uHTS | S. cerevisiae tim23-1 growth, BacTiter-Glo luminescence, 24 h | inhibition, % at 20 µM | 330,000 tested, 1.3% active | AID 463212, 2010;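 active = growth inhibition of the mutant yeast at or above 50%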;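 also: temperature-sensitive mutant grown at 25 °C; plate controls were DMSO-treated mutant yeast for no effect and medium wells lacking yeast for full effect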
tim23-1 conf – tim23-1 mutant yeast growth inhibitors, confirmation, luminescence, single concentration | inhibition, % at 20 µM | shares compounds with tim23-1 inh | S. cerevisiae tim23-1 growth, BacTiter-Glo luminescence, 24 h | AID 463218, 2010 | 4,400 tested, 83% active;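 active = inhibition above about 39% in either of two replicate wells at 20 µM, limit read from the data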;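 also: temperature-sensitive tim23-1 mutant grown at 25 °C; 0% = DMSO wells with yeast and 100% = medium wells without yeast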
Starred values were filed as active, the others as inactive; u = inconclusive; x = no result given.

SMILES	PfHsp90 yeast 2	V-ATPase pH	TIM10 inh	SKKanGAS inh	tim10-1 inh	tim23-1 inh	tim23-1 conf
CC1CCN(c2nnc(N3CCC(C)CC3)c3ccccc23)CC1	-4	2	15	4	13	70*	57*
CCOc1ccc(CNC(=O)CCCOc2cc(=O)n(C)c3ccccc23)cc1	x	-1	2	-19	7	20	x
CN(CC(=O)Nc1ccc(SC(F)F)cc1)C1CCCCC1	1	0	-6	-3	-11	2	x
Oc1ccc(C=Nc2ccc(N3CCOCC3)cc2)c(O)c1	-3	1	-5	2	13	16	x
CC(Sc1nnc(C2CC2)n1-c1ccccc1)C(=O)N1CCCC1 (stereo not drawn)	-9	-7	-1	x	9	5	x
Oc1[nH]c2ccccc2c1N=Nc1nc2ccccc2s1	-97	0	21	22	14	14	x
O=C(Nc1ccc(Nc2ccccc2)cc1)c1c(F)c(F)c(F)c(F)c1F	-26	4	11	20	13	21	x
CCCNC(=S)N1CCC(NC(=O)C2CCCCC2)CC1	6	-1	6	1	1	7	x
Cc1ccc(/C=C2/SC(=S)N(c3ccc(S(=O)(=O)Nc4nccs4)cc3)C2=O)cc1	-7	-1	11	16	19	18	x
C[C@@H]1C(c2ccccc2)=NN(c2ccccc2)[C@H]1C(=O)N1CCOC1=O	5	-1	11	x	32	54*	33
O=c1c(N=Nc2ccc(O)cc2)c(-c2ccccc2)[nH]n1-c1ccc([N+](=O)[O-])cc1	-7	0	6	5	20	20	x
O=C(Nc1cc(Cl)ccc1O)C1CC(c2ccccc2Cl)=NO1 (stereo not drawn)	-10	1	33	-2	24	52*	73*
Clc1ccccc1CSc1nnc(-c2ccccn2)n1Cc1ccco1	-29	-1	9	0	31	52*	54*
O=C1/C(=C/c2ccccc2Cl)SC(=S)N1CCCC(=O)N(CCO)c1ccccc1	-9	-3	22	33	33	56*	48*
COc1cc(Cl)ccc1NC(=O)COc1ccccc1C(=O)N1CCN(c2ccc(O)cc2)CC1	x	1	2	12	17	23	x
C=CCn1c(SCC(=O)N(C)C)nc2sc3c(c2c1=O)CCC3	-17	-4	-1	-2	16	11	x
O=Cc1cn(-c2ccccc2)nc1-c1cccnc1	1	3	40	-3	28	62*	57*
CCc1cc2c3c(c1)C(C)CC(C)(C)N3C(=O)/C2=C1\SC(=O)NC1=O (stereo not drawn)	20	0	18	26	23	59*	50*
O=C(/C=C/c1ccc(S(=O)(=O)N2CCOCC2)cc1)NCc1ccccc1Cl	9	1	-11	-6	20	10	x
COc1ccc(OC)c(NC(=O)COC(=O)CCc2ccc(S(=O)(=O)N3CCOCC3)cc2)c1	-10	4	-2	x	17	25	x
Cc1ccc(C[n+]2ccccc2)cc1	20	3	0	0	-16	-1	x
O=[N+]([O-])c1ccccc1/C=N/n1c(C2CCCCC2)n[nH]c1=S	21	-2	37	-7	40	59*	48*
COc1ccc(CCNS(=O)(=O)c2ccc(Br)cc2)cc1	3	-4	-2	-7	35	52*	30
CCOC(=O)c1cc2c(OC)ccc(OC)c2n1CC(=O)c1ccccc1	-27	-2	-7	3	14	2	x
COc1ccc([C@@H]2CC(=O)c3c(O)cc(O)cc3O2)cc1O	-5	0	6	x	10	23	x
SMILES	PfHsp90 yeast 2	V-ATPase pH	TIM10 inh	SKKanGAS inh	tim10-1 inh	tim23-1 inh	tim23-1 conf
CC(C)N(Cc1ccccc1)S(=O)(=O)N(C)C	13	2	-3	0	-10	76*	8
COc1ccccc1[C@H]1C(c2cccc(C)c2)=NN(c2ccccc2)[C@@H]1CO	-30	0	0	x	20	51*	45*
CCOC(=O)C1CCCN(c2c(NCC3CCCN3CC)c(=O)c2=O)C1 (stereo not drawn)	-3	-1	-1	0	-3	-4	x
CCCOCC(O)CC(Cc1ccccc1)C(=O)NN (stereo not drawn)	12	3	13	-5	10	10	x
O=C(CCl)N1c2ccccc2SCC1c1ccccc1 (stereo not drawn)	-4	-1	29	-4	0	54*	51*
Cc1ccn2c(NC(=O)c3ccccc3)c(-c3ccccc3)nc2c1	-2	-4	2	-10	2	17	x
CCc1ccc(OCC(=O)N2CCN(c3ccccn3)CC2)c(Br)c1	-13	-4	26	-5	37	53*	38
CSC1=N/C(=C\c2ccc(C)cc2)C(=O)S1	17	-2	9	4	29	61*	56*
O=C(COc1c(Cl)cccc1Cl)Nc1ccccc1N1CCCC1	-11	3	6	u	11	34	x
Cc1ccc(NC(=O)CN(C)S(=O)(=O)c2ccc(Cl)s2)c(O)c1	x	1	-16	x	-11	25	x
O=C(COc1ccc(F)cc1)N(Cc1ccc(Cl)cc1)C1CCS(=O)(=O)C1 (stereo not drawn)	7	1	0	6	29	16	x
Oc1ccc(Cl)cc1CNc1cnc2ccccc2c1	-22	1	26	27	-2	62*	64*
Cn1nccc1C(=O)NC1CCN(Cc2ccccc2)CC1	-10	-2	-7	-5	0	-2	x
Cc1cccc(N2C(=O)CC(Cn3nc(C)cc3C)C2=O)c1 (stereo not drawn)	5	0	-1	10	9	4	x
Cc1cccc2c1N(CCCOc1ccccc1)C(=O)C2=O	-1	1	26	-5	23	59*	56*
Cc1ccc(/C=C2/NC(=O)N(Cc3ccccc3)C2=O)o1	7	1	2	6	25	68*	58*
C/C(=N\NS(=O)(=O)c1ccc([N+](=O)[O-])cc1)c1cccs1	3	-2	17	-6	22	15	x
CCN(CC)S(=O)(=O)c1ccc(O)c(C(=O)OCC(=O)N2CCCc3ccccc32)c1	x	1	x	x	x	x	x
C[C@@H]1C(c2cccc(Cl)c2)=NN(c2ccc(Br)cc2)[C@H]1C(=O)N1CCOC1=O	-35	-3	19	x	28	52*	38*
Cc1c(O)c(CN2CCCC2)cc2c3c(c(=O)oc12)CCC3	7	-1	9	-12	20	53*	36
CC1CCN(C(=O)CNC(=O)c2ccc(Br)o2)CC1	3	4	-3	x	-8	-13	x
Clc1ccc(OCCn2cnc3ccccc32)c(Cl)c1	-13	9	7	-4	24	54*	28
